Sampled rows, rich in hits. Any-hit rate of the full collection: about 5.4%.
PP1 counter = counter-screen for PP5 inhibitors: inhibitors of human PP1-alpha; AID 2235; purified PP1alpha, OMFP fluorescence; inhibition, % at 6.7 µM; 320,000 tested, 0.9% active;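 active = inhibition above the mean inhibition of all tested compounds plus 3 SD, computed separately for each screening campaign, cut at about 15% in these data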
Target sequence (P62136 whole entry, looked up): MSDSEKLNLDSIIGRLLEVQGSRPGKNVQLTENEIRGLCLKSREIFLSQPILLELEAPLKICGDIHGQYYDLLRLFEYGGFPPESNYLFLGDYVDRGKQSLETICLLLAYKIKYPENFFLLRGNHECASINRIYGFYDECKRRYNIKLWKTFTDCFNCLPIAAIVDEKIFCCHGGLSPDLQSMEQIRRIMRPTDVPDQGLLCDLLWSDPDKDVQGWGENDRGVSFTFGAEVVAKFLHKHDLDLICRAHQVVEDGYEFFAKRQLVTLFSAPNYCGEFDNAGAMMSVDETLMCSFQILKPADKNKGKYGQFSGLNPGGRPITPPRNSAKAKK
CSC inhib = cancer stem cell inhibition; cancer stem cell-like cells viability, luminescence; inhibition, % at 7.5 µM; 300,000 tested, 1.1% active; AID 2717; in the data active = inhibition above about 75%; inconclusive = no clear call, values can overlap the other calls; tested in HMLE shEcad cells
PP5 inh = inhibitors of human protein phosphatase 5 (PP5). P53041. purified PP5c, OMFP substrate fluorescence. inhibition, % at 6.7 µM. 320,000 tested, 0.18% active. AID 1987;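 active = inhibition above the campaign's mean inhibition across all tested compounds plus 3 SD, cut at about 9.5% in these data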
Calb FLC = affects C. albicans growth with fluconazole; 300,000 tested, 0.57% active; C. albicans CaCi-2 (fluconazole-resistant clinical isolate) + fluconazole, Alamar Blue growth, 48 h; growth inhibition, % (no concentration beside the values);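 active = growth inhibition above about 58% in most replicates, limit read from the data, passing the limit was not always enough; inconclusive = exactly half the replicates above a set limit; inactive = most replicates below a set limit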;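 note: all wells also contain fluconazole at 8 µg/ml as a sub-toxic cotreatment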
ALR H2O2 inh = human ALR oxidase inhibition via reduced H2O2; P55789; purified ALR, DTT oxidation, H2O2 HRP-luminol luminescence; inhibition, % (concentration not given with the values); 290,000 tested, 3.8% active;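 active = mean replicate inhibition above about 79%, with every replicate also reaching it, limit read from the data; inconclusive = only one of the two criteria met; inactive = mean below limit and not every replicate reaching it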
Target sequence (P55789 whole entry, looked up): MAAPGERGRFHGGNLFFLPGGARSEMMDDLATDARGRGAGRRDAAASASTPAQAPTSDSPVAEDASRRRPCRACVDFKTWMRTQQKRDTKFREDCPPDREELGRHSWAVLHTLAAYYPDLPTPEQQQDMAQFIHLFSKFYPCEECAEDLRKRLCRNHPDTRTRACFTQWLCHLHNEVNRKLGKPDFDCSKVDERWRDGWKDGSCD
A number is an active result; i = inactive; ? = inconclusive; nt = no result given.

SMILES	PP1 counter	CSC inhib	PP5 inh	Calb FLC	ALR H2O2 inh
O=S(=O)(c1cnc[nH]1)N1CCN(c2ccc(Cl)cc2)CC1	i	i	i	i	nt
Cc1ccc([N+](=O)[O-])cc1N	i	i	i	i	i
CN(C)CC(O)CN(c1ccccc1)c1ccccc1 (stereo not drawn)	i	i	i	i	99
C/C(=N\Nc1ccc([N+](=O)[O-])cc1)c1ccc(C#N)cc1	i	i	i	i	nt
CC(=O)Nc1ccc(SCC(=O)NC(=O)c2ccc(S(=O)(=O)N(C)C)cc2)cc1	nt	i	nt	nt	99
COCCCNC(=S)NCCCNc1nc2cc(C)cc(C)c2cc1C#N	i	i	i	i	i
O=C(Cc1cccc2ccccc12)Nc1ccc2c(c1)C(=O)NC2=O	i	i	i	i	nt
c1ccc(CCNc2ncnc3nc[nH]c23)cc1	i	i	i	i	i
Cc1cnc(-c2nnc(N(C)C(=O)C3CCOC3)s2)cn1 (stereo not drawn)	i	i	i	i	i
COc1cccc(-c2nnc(SCC(=O)Nc3ccc(OC)c(OC)c3)n2N)c1	i	i	i	i	i
CCS(=O)(=O)N1CCN=C1SCc1cccc(F)c1	i	i	i	i	i
CC(Nc1ccc2c(c1)OCCO2)C(=O)Nc1ccc2c(c1)OCO2 (stereo not drawn)	i	nt	i	i	95.8
Cc1cc(OCC(=O)N[C@@H](Cc2c[nH]c3ccccc23)C(=O)O)c2c(C)c(C)c(=O)oc2c1	i	i	i	i	i
CCOc1ccccc1NC(=O)CSc1nnc(Cc2ccc(OC)cc2)c(=O)n1N	i	i	i	i	i
COc1ccc(OC)c(NC(=O)C2CCCNC2=O)c1 (stereo not drawn)	i	i	i	i	i
Cn1nc(C(F)(F)F)c(-c2ccc(Br)cc2)c1NC(=O)c1nccnc1C(=O)O	i	i	i	i	i
Cc1nc2ccc(S(=O)(=O)NC(C(=O)Nc3nccs3)C(C)C)cc2s1 (stereo not drawn)	i	i	i	i	92
COc1cccc(CN(C)C(=O)CNC(=O)c2cccs2)c1OC	i	i	i	i	i
S=c1[nH]ncn1/N=C/c1ccc(N2CCOCC2)cc1	i	i	i	i	99
CCCCC(=O)OCCNC(=O)c1cc2ccccc2oc1=O	i	i	i	nt	i
CCOC(=O)c1cc2c(C)[nH]c(C)c2cc(C(=O)OCC)c1=O	i	i	i	i	i
N#Cc1ccc(CSc2ccc(S(=O)(=O)N3CCCC3)cn2)cc1	i	i	i	nt	92.6
O=c1[nH]c(/C=C\c2ccc(O)c(O)c2)nc(O)c1[N+](=O)[O-]	nt	nt	nt	i	99
COc1ccc(S(=O)(=O)N(C)CC(=O)Nc2ccccc2C(F)(F)F)cc1OC	i	nt	i	i	i
Cc1nnsc1NC(=O)OCc1ccc(C(F)(F)F)cc1	17	i	i	i	i
SMILES	PP1 counter	CSC inhib	PP5 inh	Calb FLC	ALR H2O2 inh
O=C(C1=C[C@H](c2csc3ccccc23)C[C@H](OCc2ccc(CO)cc2)O1)N1CCCCCCC1	i	nt	i	i	i
COc1ccc(NC(=O)CSc2nnc(Cc3ccccc3)c(=O)n2N)cc1OC	i	i	i	i	93.1
COc1ccc(C(=O)CC(SCC(NC(C)=O)C(=O)O)c2ccc(Cl)cc2)cc1OC (stereo not drawn)	i	i	i	i	92
COc1cc2c(cc1OC)C(CC(=O)O)N(C(=O)CC1CCCC1)CC2 (stereo not drawn)	i	i	i	i	i
O=C(Nc1nnc(-c2ccccc2)s1)c1ccc(F)cc1	i	i	i	i	i
COC(=O)c1c(-c2ccc(OC)cc2)sc2cc3c(cc12)OCO3	i	i	i	nt	i
O=C(NNC(=O)c1cc2ccccc2cc1O)Nc1ccccc1F	i	i	i	87	i
CC1(C)Cc2nc3n[nH]c(N)c3cc2CO1	i	i	i	i	87
Oc1cccc(NC(=S)N=Nc2c(O)[nH]c3ccc(Br)cc23)c1	i	i	i	i	99
O=C(NC(c1ccc(Cl)cc1)c1cc(Cl)c2cccnc2c1O)c1cccnc1 (stereo not drawn)	i	113	i	84	i
OC1C=CSc2nc3ccccc3n21 (stereo not drawn)	i	i	i	i	86.0
O=C(COc1ccccc1)N1CCN(S(=O)(=O)Cc2ccccc2)CC1	i	i	i	i	i
COc1ccc(NC(=O)CSc2nnc(-c3ccncc3)o2)c(OC)c1	i	nt	i	i	i
CCN(C(=O)c1ccc(C(C)(C)C)cc1)c1nnc(Cn2nnc3ccccc32)s1	i	i	i	i	i
Cc1cc(C)c(NC(=O)CSc2nnc(CNC(=O)c3c(F)cccc3Cl)o2)c(C)c1	i	i	i	i	i
Nc1ccc(C(=O)OCc2csc(-c3ccccc3)n2)cc1[N+](=O)[O-]	i	i	i	i	99
O=C(c1cc2sccc2n1Cc1ccc(F)cc1)N1CCN(c2nc3ccccc3s2)CC1	17.3	i	i	i	i
COc1cccc(/C=N/n2c(-c3n[nH]c4c3CCC4)n[nH]c2=S)c1OC	i	i	i	i	i
C/C(=N/NC(=O)c1ccccn1)c1ccc(O)cc1	i	i	i	i	99
Cc1ccc2c(c1)N(CCC(=O)NCc1ccc3c(c1)OCO3)C(=O)CO2	i	i	i	i	i
Cc1nccn1CC(=O)c1ccc(O)c(O)c1	i	i	i	nt	87
COc1ccc(C(=O)COC(=O)CCN2C(=O)C3C4CCC(C4)C3C2=O)cc1 (stereo not drawn)	i	i	i	i	i
COc1cccc(NC(=O)CSc2nc(=O)n(CCN(C)C)c3c2CCCC3)c1	i	i	i	i	97
CCOC(=O)C1CCN(c2c(NCc3ccc(C(=O)N(C)Cc4ccccc4)cc3)c(=O)c2=O)CC1	i	i	i	i	i
O=C(NCC(c1cccnc1)N1CCOCC1)c1ccc2c(c1)OCO2 (stereo not drawn)	i	i	i	i	nt
SMILES	PP1 counter	CSC inhib	PP5 inh	Calb FLC	ALR H2O2 inh
COc1ccc(C(=O)c2ccc3oc(-c4ccc(OC)cc4)c(-c4ccc(O)cc4)c3c2)cc1	nt	104	nt	nt	i
O=c1[nH]c(/C(Cl)=C/c2cc(Cl)ccc2O)nc2cc(Cl)ccc12	i	101	i	i	nt
Cc1ccc(NC(NC(=O)c2cccnc2)C(Cl)(Cl)Cl)cc1 (stereo not drawn)	i	i	i	i	99
COc1cc(CNc2ccc3[nH]c(=O)[nH]c3c2)ccc1OCc1ccccc1	i	i	i	i	i
Cc1noc(C)c1S(=O)(=O)NCCN1CCN(c2ccccc2)CC1	i	i	i	i	86
Cc1cc(C)cc(NC(=O)CSc2nc3[nH]c(=O)cc(O)c3s2)c1	i	i	i	i	98
CC(=O)Nc1ccc(NC(=O)COC(=O)CCCc2c[nH]c3ccccc23)cc1	i	i	i	i	94
O=C(Nc1ccc(Br)c(C(F)(F)F)c1)c1ccc(C(F)(F)F)cc1	i	110	i	i	nt
Cc1cc(=O)[nH]c(N/N=C/C2=C(N3CCOCC3)C(=C\c3ccc(Cl)cc3)/CC2)n1	i	i	i	i	98
CCCS(=O)(=O)N1CCCC(C(=O)NCCCN(CC)c2cccc(C)c2)C1 (stereo not drawn)	i	i	i	i	98.7
COC(=O)c1ccc(C2C(C(=O)c3ccc(C)o3)=C(O)C(=O)N2c2cc(C)on2)cc1 (stereo not drawn)	16.4	i	i	i	91.2
CCCS(=O)(=O)N1CCCC(C(=O)NCCN(CC)c2ccccc2)C1 (stereo not drawn)	i	i	i	i	98.8
Cc1nc2n[nH]c(N)c2c2c1COC(C)(C)C2	i	i	i	i	i
